Test results: the OligoGym collection

These sequences were tested against AKR1C4 (assay: pooled miR-30 sensor sort-seq; sequence = guide strand). Settings: shRNA.
Note: reference of the scale not given here.

In order of falling sensor-assay potency score (higher = more potent):
1. TAAGGATGACATTCTACCTGGT  0.727
2. TAGAACTTTCATATCCTCTGAT  0.539
3. TTCAGTGAGCTTTCCAAGGCTG  0.323
4. TTTGGTGACCTCTACAGCTCTG  0.239
5. TTTGTTTGTGTTTCTTTGCTAA  0.179
6. TTGGTGACCTCTACAGCTCTGT  0.122
7. TTGTGTTTCTTTGCTAAGGCAC  -0.225
8. TACTTTTCCATTTTCATCTTTT  -0.351
9. ATATCCTCTGATGTCAACTGGA  -0.353
10. TTCATCTTTTGGTAGTGGCGTC  -0.396
11. TAGACCATCTAGAACTTTCATA  -0.398
12. ATCATTTAGCTCTACACGCTGA  -0.425
13. TTGGTAGTGGCGTCTCACCTGG  -0.771
14. TATCCTCTGATGTCAACTGGAA  -0.803
15. TTGCTAAGGCACAAAGAACTGG  -0.934
16. TGGATAATCAGGATGGTCCATA  -1.08
17. AACATATCGATAATTTCTGTTT  -1.09
18. TTTCATATCCTCTGATGTCAAC  -1.3
19. TTGTTTGTGTTTCTTTGCTAAG  -1.47
20. TTATTGTATAAATAAGCAGAAT  -1.48
21. TTCTGTTTAGACCATCTAGAAC  -1.64
22. AATCCATGACAACATATCGATA  -1.75
